In PubChem BioAssay AID440 (NMMLSC, 2006):
The whole screen tested about 24,000 compounds, of which about 180 (0.75%) were called active. Rule as the data show it: active = inhibition above about 30%; inconclusive = no clear call, values can overlap the other calls; inactive = below that. This excerpt belongs to a sample that is enriched for actives.

Molecular target: fMet-Leu-Phe receptor (Homo sapiens) (UniProt P21462)
Assay: human FPR ligands by binding competition, primary screen, cell-based, FPRL1 counter-screen, flow cytometry (AID 440);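 also: 0% = buffer wells and 100% = receptor blocker peptide wells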
Details: FPR-expressing cells, fluorescent ligand binding, hits give high values, concentration not given here

fMet-Leu-Phe receptor (Homo sapiens), sequence (P21462 whole entry, looked up): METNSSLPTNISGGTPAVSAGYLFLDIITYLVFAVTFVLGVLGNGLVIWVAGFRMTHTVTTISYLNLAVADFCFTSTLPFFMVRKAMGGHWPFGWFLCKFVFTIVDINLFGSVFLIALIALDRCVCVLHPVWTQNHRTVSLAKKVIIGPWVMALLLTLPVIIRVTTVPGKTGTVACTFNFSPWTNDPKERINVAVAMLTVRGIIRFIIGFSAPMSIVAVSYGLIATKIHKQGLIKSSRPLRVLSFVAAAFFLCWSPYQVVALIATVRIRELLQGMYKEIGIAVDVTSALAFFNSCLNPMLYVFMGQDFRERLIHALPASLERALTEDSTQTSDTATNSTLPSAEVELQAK

Row | SMILES | inhibition
1 | COC(=O)Nc1ccc(S(=O)(=O)N(C)CC(F)(F)C(F)F)cc1 | 1% (inactive)
2 | CCCCOc1ccc(C(=O)NCc2ccco2)cc1 | 0.1% (inactive)
3 | Cc1ccc(C2CC(=O)NC(SCC(=O)OCc3ccccc3)=C2C#N)o1 (stereo not given) | 0.1% (inactive)
4 | Cc1cc(C)c(C#N)c(SCc2[nH]nc3c2C(c2ccccc2)C(C#N)=C(N)O3)n1 (stereo not given) | -6.4% (inactive)
5 | CCOC(=O)c1ccc(CS(=O)c2ccc(Cl)cc2)o1 (stereo not given) | -1.1% (inactive)
6 | Cc1sc(NC(=O)C2C3CCC(O3)C2C(=O)O)c(C(=O)OC(C)C)c1-c1ccc(Cl)cc1 (stereo not given) | 6.3% (inactive)
7 | Nc1nonc1-c1noc(-c2ccc(Br)o2)n1 | -6.7% (inactive)
8 | Cc1onc(-c2ccccc2Cl)c1C(=O)NCCn1ccc2ccccc21 | 5.6% (inactive)
9 | CCCOc1ccc(C2C(C(=O)c3ccc(C)o3)=C(O)C(=O)N2CCCn2ccnc2)cc1 (stereo not given) | 52.8% (active)
10 | COc1cccc(Oc2ccc(N)cc2)c1 | -7.2% (inactive)
11 | Cc1nc(C)c(C(=O)Nc2cccc(C)c2C)o1 | 3% (inactive)
12 | Nc1ccc(-n2nncc2-c2ccco2)cc1 | 3% (inactive)
13 | c1ccc(Cc2nn3c(Cn4cnc5ccccc54)nnc3s2)cc1 | 4.2% (inactive)
14 | CCOc1ccc(Cn2nnc(C(=O)Nc3ccc(OC)cc3OC)c2N)cc1 | -3.7% (inactive)
15 | Cc1cc(=O)n(C)c(=O)n1CCCNc1ccccc1 | -1.3% (inactive)
16 | Cc1cc(C)c(C#N)c(SCS(=O)c2ccc(C(C)(C)C)cc2)n1 (stereo not given) | -4.1% (inactive)
17 | CSc1sc(C)cc1C1C(C#N)=C(N)N(c2cccnc2)C2=C1C(=O)CCC2 (stereo not given) | 4.3% (inactive)
18 | O=C(Cn1nnc(-c2ccc(CN3CCOCC3)cc2)n1)NC1CCCCC1 | 5.2% (inactive)
19 | O=C(CN1C(=O)C2C3C=CC(C3)C2C1=O)NCC1COc2ccccc2O1 (stereo not given) | -0.7% (inactive)
20 | Cc1cc(C)cc(N(CC(=O)NCC2CCCO2)S(=O)(=O)c2c(C)noc2C)c1 (stereo not given) | 3.2% (inactive)
21 | Cc1c2cnn(-c3ccccc3)c(=O)c2c(C)n1CCCC(=O)N1CCN(C)CC1 | 1.2% (inactive)
22 | CCCCOCCCNC(=O)c1ccccc1OCC | 1.4% (inactive)
23 | CCN(CC)S(=O)(=O)N1CCC(C(=O)NC(C)CCc2ccccc2)CC1 (stereo not given) | -9.4% (inactive)
24 | O=C(C1CCN(S(=O)(=O)c2cccs2)CC1)N1CCCCCC1 | 2.5% (inactive)
25 | CCN1CCN(Cc2c(O)ccc3c(=O)c(-c4ccc(OC)c(OC)c4)c(C(F)(F)F)oc23)CC1 | -8.1% (inactive)
26 | CCCC(NC(=O)c1ccccc1)c1nc2ccccc2n1Cc1ccc(C(=O)OC)o1 (stereo not given) | 24.2% (inactive)
27 | CCOc1ccccc1C(=O)NCCCn1ccnc1 | -3.4% (inactive)
28 | O=C(c1cccnc1NCc1ccccc1)N1CCOCC1 | -10.6% (inactive)

Row | SMILES | inhibition
29 | CCCOc1ccc(/C(O)=C2/C(=O)C(=O)N(CCN(C)C)C2c2ccc(OC)c(OC)c2)cc1 (stereo not given) | -5% (inactive)
30 | COc1cc(C2C(C(=O)c3ccc(C)o3)=C(O)C(=O)N2Cc2cccnc2)ccc1O (stereo not given) | 40.6% (active)
31 | COc1ccc(CC(NC(C)=O)C(=O)NC2CCN(C(=O)Nc3ccc(C#N)cc3)CC2)cc1OC (stereo not given) | 13.5% (inactive)
32 | COc1cccc(-n2cc(C(=O)O)c3ccccc3c2=O)c1 | -2.1% (inactive)
33 | Cc1nc(CNS(=O)(=O)c2cccnc2)cs1 | 1.9% (inactive)
34 | CCOc1ccc(N(CC(=O)OC)S(=O)(=O)c2c(C)noc2C)cc1 | -18.8% (inactive)
35 | CCCCc1nc2c(=O)[nH]c3ccccc3c2o1 | -2.1% (inactive)
36 | CCOC(=O)N1CCN(C(=O)C2CC(c3ccc(F)cc3)=NO2)CC1 (stereo not given) | 9.4% (inactive)
37 | CCOc1ccc(CCNC(=O)C2CCN(c3ccc(N4CCOCC4)nn3)CC2)cc1OCC | -8.8% (inactive)
38 | COc1ccc(Cn2nnc3c(=O)[nH]c(C4CCN(C(=O)c5ccccc5Cl)CC4)nc32)cc1 | -0.8% (inactive)
39 | CCCn1nnc2sc3c(c2c1=O)CCC(C)C3 (stereo not given) | 0.2% (inactive)
40 | COc1cc(C2C(C(=O)Nc3ccccc3OC)=C(C)Nc3ncnn32)ccc1O (stereo not given) | -6.4% (inactive)
41 | CCOC(=O)c1sc(=S)n(-c2cccc(OC)c2)c1N | 11% (inactive)
42 | O=C(C1=C(O)C(=O)N(Cc2ccccc2)C1c1ccco1)c1ccco1 (stereo not given) | 43.1% (active)
43 | Cc1cnc(C(=O)OCC(=O)Nc2ccc(Cl)cc2Cl)cn1 | -2.2% (inactive)
44 | CC1(C)C(=O)Nc2ccccc2N1C(=O)COC(=O)Cn1cnc2ccccc2c1=O | -1.5% (inactive)
45 | CCOC(=O)Cn1c(N)c(C(=O)OC)sc1=S | 1.5% (inactive)
46 | COc1cc(C2C(C(=O)c3ccc(C)o3)=C(O)C(=O)N2CCc2ccccc2)ccc1O (stereo not given) | 69.9% (active)
47 | COc1ccc(OC)c(NC(=O)CCN2CCC(C)CC2)c1 | -5.8% (inactive)
48 | Cc1ccc2cccc(O)c2[n+]1[O-] | 0.7% (inactive)
49 | Cc1cc(N2C(=O)C(=O)/C(=C(/O)c3ccccc3)C2c2cccc(Br)c2)no1 (stereo not given) | -1.3% (inactive)
50 | COC(=O)c1cc(S(=O)(=O)NC2CCN(Cc3ccccc3)CC2)cn1C | -4.4% (inactive)
51 | CCOc1ccc(OCC)c(NC(=O)CN(C)S(=O)(=O)c2cccc3nsnc23)c1 | -0.8% (inactive)
52 | CCCOc1ccc(C2c3c(oc4cc(C)c(C)cc4c3=O)C(=O)N2CCCN2CCOCC2)cc1 (stereo not given) | 5.8% (inactive)
53 | O=C(Nc1ccccc1C(F)(F)F)c1cc(-c2ccc(O)cc2)on1 | -2.3% (inactive)
54 | CCOC(=O)Cn1c(CN(Cc2ccccc2)Cc2ccccc2)nc2c1c(=O)[nH]c(=O)n2C | -0.1% (inactive)
55 | O=C1c2ccncc2C(=O)N1C1CCCCC1 | 0.9% (inactive)
